The record followed here is PubChem BioAssay (NCI).

Compounds without any hit were thinned out: in the full panel of roughly 79,000, 15% have a hit. A number with no mark means an inactive call. The source made the active and inactive calls. Cut-off read from the data, not from the text of the source: active = growth inhibition above about 70%; inactive = the rest.

The nature of test [1]: NCI Yeast Anticancer Drug Screen. Data for the rad50 strain (AID 155).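 Note: 0% = growth of vehicle-only cultures of the same strain.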 The following applies: S. cerevisiae rad50 strain growth inhibition, stronger effect = higher value. The gist of the method: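 Yeast carrying a defined DNA repair defect were exposed to test compounds, and growth was compared with vehicle-treated controls to give percent inhibition.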
Test [2] is described as follows: NCI Yeast Anticancer Drug Screen. Data for the mec2-1 strain (AID 157). The following applies: S. cerevisiae mec2-1 strain, stronger effect = higher value. The essentials:
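Compounds were applied to mec2-1 yeast cells. Their growth was then compared with that of vehicle-treated cultures to give growth inhibition.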

Test [3] in a line: NCI Yeast Anticancer Drug Screen. Data for the sgs1 mgt1 strain (AID 161).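 Note: 0% = growth of cultures given vehicle only.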 Conditions: S. cerevisiae sgs1 mgt1 strain, stronger effect = higher value. The gist of the method: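 Growth of a repair-deficient yeast mutant was monitored after compound treatment and expressed as inhibition relative to vehicle-treated cultures.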
Test [4] can be described thus: NCI Yeast Anticancer Drug Screen. Data for the cln2 rad14 strain (AID 165).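 Note: 0% = growth equal to vehicle treated cultures.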 The following applies: S. cerevisiae cln2 rad14 strain, stronger effect = higher value. The essentials: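 Strain: cln2 rad14 yeast, altered in cell cycle control and DNA damage repair. Read-out: growth inhibition vs vehicle.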
Test [5] in a line: NCI Yeast Anticancer Drug Screen. Data for the bub3 strain (AID 167). The following applies: S. cerevisiae bub3 mutant strain, stronger effect = higher value. The gist of the method:
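Compounds were applied to a genetically altered yeast strain carrying a cell-cycle control defect. Growth inhibition was scored against vehicle-treated controls.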

Test [6] is described as follows: NCI Yeast Anticancer Drug Screen. Data for the mlh1 rad18 strain (AID 175). The following applies: S. cerevisiae mlh1 rad18 strain growth inhibition, stronger effect = higher value. The gist of the method: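 A repair-deficient yeast strain is exposed to test compound, and growth is scored relative to vehicle-treated controls.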
The mark [7] stands for this setting: at 5.0 µM (retest, dose inferred, filed as 0.5).
Setting [8] is: at 50.0 µM (retest, dose inferred, filed as 5.0).

Regarding `O=C1CCC(Cc2ccc(Cl)cc2Cl)C(=O)N1` (configuration not stated), the growth inhibition in test [1] (setting [7]) is -8%; in test [1] (setting [8]) it was 3%; in test [1] (at 50.0 µM), -7.6%; in test [2] (setting [7]), -3%; in test [2] (setting [8]) it was -6%; in test [2] (at 50.0 µM) it was 6.15%. Also, the growth inhibition in test [3] (setting [7]) was 45%; in test [3] (setting [8]), 95% (active); in test [3] (at 50.0 µM) it was 92.8% (active); in test [4] (setting [7]), -4%; in test [4] (setting [8]) it was -2%; in test [4] (at 50.0 µM) it was -68.7%. The growth inhibition in test [5] (setting [7]) was -4%; in test [5] (setting [8]), 0%; in test [5] (at 50.0 µM) it was -47.7%; in test [6] (setting [7]) it was -5%; in test [6] (setting [8]), 3%; in test [6] (at 50.0 µM) it was -7%.

As for `N#Cc1cc([N+](=O)[O-])ccc1NC(=O)/C(=N/N)C(C(=O)c1ccc(Cl)c(Cl)c1)C1OC(=O)c2ccccc21` (configuration not stated), the growth inhibition in test [1] (setting [7]) was 23%; in test [1] (setting [8]) it was 23%; in test [1] (at 50.0 µM) it was 91.8% (active); in test [2] (setting [7]), 11%; in test [2] (setting [8]), 11%; in test [2] (at 50.0 µM), 92.2% (active). In addition, the growth inhibition was 18% in test [3] (setting [7]); 18% in test [3] (setting [8]); 91.2% (active) in test [3] (at 50.0 µM); 1% in test [4] (setting [7]); 1% in test [4] (setting [8]); 90.2% (active) in test [4] (at 50.0 µM). Moreover, the growth inhibition in test [5] (setting [7]) was 11%; in test [5] (setting [8]) it was 11%; in test [5] (at 50.0 µM) it was 92.4% (active); in test [6] (setting [7]), 5%; in test [6] (setting [8]), 5%; in test [6] (at 50.0 µM), 92% (active).

Consider `Nc1nc(-c2ccc(Cl)cc2)c(N=Nc2ccc(Br)cc2)s1`, for which the growth inhibition is 1% in test [1] (setting [7]); 93% (active) in test [1] (setting [8]); 97.5% (active) in test [1] (at 50.0 µM); -20% in test [2] (setting [7]); 96% (active) in test [2] (setting [8]); 98% (active) in test [2] (at 50.0 µM). Also, the growth inhibition in test [3] (setting [7]) was 3%; in test [3] (setting [8]), 94% (active); in test [3] (at 50.0 µM), 98.3% (active); in test [4] (setting [7]) it was -11%; in test [4] (setting [8]), 89% (active); in test [4] (at 50.0 µM) it was 95.4% (active). Also, the growth inhibition in test [5] (setting [7]) is -17%; in test [5] (setting [8]) it was 91% (active); in test [5] (at 50.0 µM) it was 96.5% (active); in test [6] (setting [7]), 11%; in test [6] (setting [8]), 97% (active); in test [6] (at 50.0 µM), 98.5% (active).

Consider `CC1(C)C(=O)N(CCCCCCN2C(=O)C(C)(C)c3ccccc32)c2ccccc21`, for which the growth inhibition in test [1] (setting [7]) was 20%; in test [1] (setting [8]), 20%; in test [1] (at 50.0 µM) it was 79.5% (active); in test [2] (setting [7]), 4%; in test [2] (setting [8]) it was 4%; in test [2] (at 50.0 µM), 78% (active). Further, the growth inhibition in test [3] (setting [7]) was 5%; in test [3] (setting [8]), 5%; in test [3] (at 50.0 µM) it was 81.5% (active); in test [4] (setting [7]) it was -11%; in test [4] (setting [8]), -11%; in test [4] (at 50.0 µM), 83.5% (active). For the same molecule, the growth inhibition was 12% in test [5] (setting [7]); 12% in test [5] (setting [8]); 73.2% (active) in test [5] (at 50.0 µM); 3% in test [6] (setting [7]); 3% in test [6] (setting [8]); 78.5% (active) in test [6] (at 50.0 µM).

With `CS(=O)(=O)OCCN(CCOS(C)(=O)=O)c1ccc(C=Nc2ccc3ccccc3c2)c(Cl)c1`, the growth inhibition was 5% in test [1] (setting [7]); 22% in test [1] (setting [8]); 10.4% in test [1] (at 50.0 µM); -203% in test [2] (setting [7]); -3% in test [2] (setting [8]); 23.1% in test [2] (at 50.0 µM). Also, the growth inhibition in test [3] (setting [7]) is 3%; in test [3] (setting [8]), 14%; in test [3] (at 50.0 µM), 34%; in test [4] (setting [7]) it was 11%; in test [4] (setting [8]), -9%; in test [4] (at 50.0 µM) it was 35.4%. The growth inhibition in test [5] (setting [7]) was 0%; in test [5] (setting [8]) it was -9%; in test [5] (at 50.0 µM) it was 5.85%; in test [6] (setting [7]), 7%; in test [6] (setting [8]) it was 34%; in test [6] (at 50.0 µM) it was 66%.

Consider `Nc1ncnc2c1ncn2CC(O)CN(CCO)CCO` (configuration not stated) (tested in a mixture with another compound), for which the growth inhibition in test [1] (setting [7]) is -24%; in test [1] (setting [8]), -1%; in test [1] (at 50.0 µM) it was -5%; in test [2] (setting [7]) it was -10%; in test [2] (setting [8]), -7%; in test [2] (at 50.0 µM), -3.15%. Also, the growth inhibition in test [3] (setting [7]) was -11%; in test [3] (setting [8]) it was -3%; in test [3] (at 50.0 µM), -12.1%; in test [4] (setting [7]), -12%; in test [4] (setting [8]), 4%; in test [4] (at 50.0 µM), 18.8%. Further, the growth inhibition in test [5] (setting [7]) was 7%; in test [5] (setting [8]), 15%; in test [5] (at 50.0 µM), 2%; in test [6] (setting [7]), -15%; in test [6] (setting [8]), -17%; in test [6] (at 50.0 µM), 22.2%.

On to `CC(C)(C[NH-])C[NH-].[Cl][Pt+2]([Cl])([Cl])[Cl]`, for which the growth inhibition in test [1] (setting [7]) is 78% (active); in test [1] (setting [8]), 97% (active); in test [1] (at 50.0 µM) it was 82.3% (active); in test [2] (setting [7]) it was 93% (active); in test [2] (setting [8]), 99% (active); in test [2] (at 50.0 µM) it was 86.5% (active). In addition, the growth inhibition in test [3] (setting [7]) is 95% (active); in test [3] (setting [8]), 99% (active); in test [3] (at 50.0 µM), 86.5% (active); in test [4] (setting [7]) it was 79% (active); in test [4] (setting [8]), 99% (active); in test [4] (at 50.0 µM) it was 87.4% (active). For the same molecule, the growth inhibition in test [5] (setting [7]) is 95% (active); in test [5] (setting [8]), 99% (active); in test [5] (at 50.0 µM), 82.5% (active); in test [6] (setting [7]), 90% (active); in test [6] (setting [8]), 97% (active); in test [6] (at 50.0 µM) it was 57.5%.

For the molecule `Cc1c[n+](CC(=O)c2ccc(I)cc2)c(C)s1`, the growth inhibition in test [1] (setting [7]) was 0%; in test [1] (setting [8]) it was 13%; in test [1] (at 50.0 µM) it was -16.2%; in test [2] (setting [7]), -1%; in test [2] (setting [8]) it was 2%; in test [2] (at 50.0 µM), 4.1%. In addition, the growth inhibition in test [3] (setting [7]) was -1%; in test [3] (setting [8]), 12%; in test [3] (at 50.0 µM) it was -2.85%; in test [4] (setting [7]), -4%; in test [4] (setting [8]), -5%; in test [4] (at 50.0 µM), 46.3%. The growth inhibition in test [5] (setting [7]) is -2%; in test [5] (setting [8]) it was 9%; in test [5] (at 50.0 µM), 1.7%; in test [6] (setting [7]), -2%; in test [6] (setting [8]), -2%; in test [6] (at 50.0 µM), 16.8%.

`OCCc1ccccc1C(c1ccccc1)c1ccccc1`: the growth inhibition is 5% in test [1] (setting [7]); 98% (active) in test [1] (setting [8]); 99.3% (active) in test [1] (at 50.0 µM); -4% in test [2] (setting [7]); 99% (active) in test [2] (setting [8]); 99.4% (active) in test [2] (at 50.0 µM). Moreover, the growth inhibition in test [3] (setting [7]) is 1%; in test [3] (setting [8]) it was -16%; in test [3] (at 50.0 µM) it was 99.2% (active); in test [4] (setting [7]) it was 8%; in test [4] (setting [8]), 99% (active); in test [4] (at 50.0 µM), 98.8% (active). For the same molecule, the growth inhibition in test [5] (setting [7]) was 0%; in test [5] (setting [8]), 99% (active); in test [5] (at 50.0 µM) it was 99.2% (active); in test [6] (setting [7]) it was 4%; in test [6] (setting [8]), 99% (active); in test [6] (at 50.0 µM) it was 98.9% (active).
